# Laboratory results published in PMC7862700, “An all-to-all approach to the identification of sequence-specific readers for epigenetic DNA modifications on cytosine”.
# What was measured:
# Assay in all cases: DAPPL (digital affinity profiling via proximity ligation, sequencing); 10 mM Tris-HCl pH 7.5, 50 mM NaCl, 1 mM DTT, 4% glycerol, room temperature, 30 min; GST-TFs on glutathione beads, 16-mer random dsDNA library, 0.1% formaldehyde crosslink after washing; high values mean tight binding
# FLI1 = target: T1, FLI1 (Homo sapiens, UniProt Q01543 1-452); conditions: protein: recombinant; tags: N-terminal GST; dsDNA, one strand shown
# T1 sequence: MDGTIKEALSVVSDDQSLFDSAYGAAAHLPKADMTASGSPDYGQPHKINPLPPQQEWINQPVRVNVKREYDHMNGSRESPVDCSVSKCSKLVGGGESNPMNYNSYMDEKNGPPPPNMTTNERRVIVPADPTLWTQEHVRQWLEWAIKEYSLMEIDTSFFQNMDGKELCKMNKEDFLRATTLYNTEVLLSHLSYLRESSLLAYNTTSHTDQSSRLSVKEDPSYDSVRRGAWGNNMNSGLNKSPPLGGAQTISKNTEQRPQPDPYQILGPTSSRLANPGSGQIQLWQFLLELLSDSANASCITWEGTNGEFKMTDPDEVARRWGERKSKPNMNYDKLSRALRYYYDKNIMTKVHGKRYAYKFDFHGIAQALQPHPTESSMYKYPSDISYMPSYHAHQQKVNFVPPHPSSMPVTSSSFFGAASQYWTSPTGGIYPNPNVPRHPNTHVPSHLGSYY
# How it was run: (§1)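 Beads coated with glutathione captured GST-fused human transcription factors that had been expressed in yeast, and the factors were then given DNA barcodes and pooled with a tag-only sample. The pools were incubated with 200 nmole of a random double-stranded 16-mer DNA library in Tris/NaCl/DTT/glycerol buffer for 30 min at room temperature, washed, crosslinked with 0.1% formaldehyde and proximity-ligated with BsaI/T4 ligase at 37 °C for 1 h. PCR amplification and Illumina NextSeq500 sequencing came last. Binding signal is each hexamer's read frequency for a factor divided by its frequency for the tag-only sample.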
# ELK1 = target: T2, ELK1 (Homo sapiens, UniProt P19419 1-428); conditions: protein: recombinant; tags: N-terminal GST; dsDNA, one strand shown
# T2 sequence: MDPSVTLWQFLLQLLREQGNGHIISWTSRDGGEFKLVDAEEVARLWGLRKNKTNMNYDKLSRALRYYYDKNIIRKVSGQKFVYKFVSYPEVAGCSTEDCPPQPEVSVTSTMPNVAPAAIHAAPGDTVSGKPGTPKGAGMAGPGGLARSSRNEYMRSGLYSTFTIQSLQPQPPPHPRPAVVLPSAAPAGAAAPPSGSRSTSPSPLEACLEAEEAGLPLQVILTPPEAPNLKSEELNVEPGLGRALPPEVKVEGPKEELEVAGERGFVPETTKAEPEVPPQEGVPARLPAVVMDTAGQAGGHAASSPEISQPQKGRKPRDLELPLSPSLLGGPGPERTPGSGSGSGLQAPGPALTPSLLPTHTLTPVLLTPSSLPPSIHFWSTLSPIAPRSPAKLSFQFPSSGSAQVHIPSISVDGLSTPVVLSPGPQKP
# How it was run: as §1
# GABPA = target: T3, GABPA (Homo sapiens, UniProt Q06546 1-454); conditions: protein: recombinant; tags: N-terminal GST; dsDNA, one strand shown
# T3 sequence: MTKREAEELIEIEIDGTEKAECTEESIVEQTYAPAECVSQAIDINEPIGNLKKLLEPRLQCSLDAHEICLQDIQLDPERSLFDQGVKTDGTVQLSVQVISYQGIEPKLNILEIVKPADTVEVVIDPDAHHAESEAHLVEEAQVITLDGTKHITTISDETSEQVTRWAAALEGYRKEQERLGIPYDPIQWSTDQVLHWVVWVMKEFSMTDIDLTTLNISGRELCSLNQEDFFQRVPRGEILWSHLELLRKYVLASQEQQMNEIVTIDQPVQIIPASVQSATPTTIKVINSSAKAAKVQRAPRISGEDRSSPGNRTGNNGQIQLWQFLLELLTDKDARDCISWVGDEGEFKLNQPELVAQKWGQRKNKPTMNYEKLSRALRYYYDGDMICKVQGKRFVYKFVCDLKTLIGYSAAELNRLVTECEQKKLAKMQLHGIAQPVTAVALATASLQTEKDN
# How it was run: as §1
# ERG = target: T4, ERG (Homo sapiens, UniProt P11308 1-479); conditions: protein: recombinant; tags: N-terminal GST; dsDNA, one strand shown
# T4 sequence: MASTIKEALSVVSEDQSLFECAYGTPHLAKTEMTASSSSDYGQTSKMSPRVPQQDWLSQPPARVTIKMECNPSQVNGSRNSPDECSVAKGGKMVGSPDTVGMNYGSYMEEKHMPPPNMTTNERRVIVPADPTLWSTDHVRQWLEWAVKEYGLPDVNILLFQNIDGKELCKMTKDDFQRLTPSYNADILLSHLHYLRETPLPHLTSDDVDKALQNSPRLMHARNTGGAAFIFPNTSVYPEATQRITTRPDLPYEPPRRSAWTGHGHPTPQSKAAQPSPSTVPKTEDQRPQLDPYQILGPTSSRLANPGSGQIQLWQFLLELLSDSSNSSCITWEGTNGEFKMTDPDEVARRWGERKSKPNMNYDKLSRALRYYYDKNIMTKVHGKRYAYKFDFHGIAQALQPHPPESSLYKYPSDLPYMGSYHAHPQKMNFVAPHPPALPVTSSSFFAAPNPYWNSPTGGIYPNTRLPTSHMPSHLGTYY
# How it was run: as §1
# ELF1 = ELF1 (Homo sapiens, UniProt P32519 1-619); conditions: protein: recombinant; tags: N-terminal GST; dsDNA, one strand shown
# Sequence of ELF1 (P32519 whole entry): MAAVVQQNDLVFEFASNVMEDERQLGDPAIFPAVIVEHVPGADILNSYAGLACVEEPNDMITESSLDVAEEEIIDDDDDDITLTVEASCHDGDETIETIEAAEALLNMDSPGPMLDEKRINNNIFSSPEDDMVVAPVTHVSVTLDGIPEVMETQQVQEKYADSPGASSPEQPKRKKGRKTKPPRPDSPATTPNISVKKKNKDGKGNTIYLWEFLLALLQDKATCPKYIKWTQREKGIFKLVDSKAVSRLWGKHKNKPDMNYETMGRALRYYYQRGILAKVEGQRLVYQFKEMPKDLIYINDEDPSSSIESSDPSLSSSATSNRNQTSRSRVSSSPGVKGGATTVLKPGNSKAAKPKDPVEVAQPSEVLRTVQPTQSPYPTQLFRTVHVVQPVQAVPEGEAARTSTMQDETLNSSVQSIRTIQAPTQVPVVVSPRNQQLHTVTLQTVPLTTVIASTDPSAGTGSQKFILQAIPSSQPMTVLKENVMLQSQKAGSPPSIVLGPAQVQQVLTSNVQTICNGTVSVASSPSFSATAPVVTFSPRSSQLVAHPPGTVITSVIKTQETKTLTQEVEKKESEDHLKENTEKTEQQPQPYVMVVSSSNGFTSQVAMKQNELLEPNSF
# How it was run: as §1
# EHF = target: T5, EHF (Homo sapiens, UniProt Q9NZC4 1-300); conditions: protein: recombinant; tags: N-terminal GST; dsDNA, one strand shown
# T5 sequence: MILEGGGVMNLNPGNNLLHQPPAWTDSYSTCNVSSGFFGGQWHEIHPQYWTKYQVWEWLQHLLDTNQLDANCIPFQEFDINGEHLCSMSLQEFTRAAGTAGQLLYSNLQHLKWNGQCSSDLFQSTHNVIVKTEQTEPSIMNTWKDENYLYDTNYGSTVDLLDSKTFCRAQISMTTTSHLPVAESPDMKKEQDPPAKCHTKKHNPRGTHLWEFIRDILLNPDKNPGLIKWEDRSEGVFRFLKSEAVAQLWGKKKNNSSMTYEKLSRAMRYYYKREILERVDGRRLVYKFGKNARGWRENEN
# How it was run: as §1
# SPI1 = SPI1 (Homo sapiens, UniProt P17947 1-270); conditions: protein: recombinant; tags: N-terminal GST; dsDNA, one strand shown
# How it was run: as §1
# SPIB = SPIB (Homo sapiens, UniProt Q01892 1-262); conditions: protein: recombinant; tags: N-terminal GST; dsDNA, one strand shown
# Sequence of SPIB (Q01892 whole entry): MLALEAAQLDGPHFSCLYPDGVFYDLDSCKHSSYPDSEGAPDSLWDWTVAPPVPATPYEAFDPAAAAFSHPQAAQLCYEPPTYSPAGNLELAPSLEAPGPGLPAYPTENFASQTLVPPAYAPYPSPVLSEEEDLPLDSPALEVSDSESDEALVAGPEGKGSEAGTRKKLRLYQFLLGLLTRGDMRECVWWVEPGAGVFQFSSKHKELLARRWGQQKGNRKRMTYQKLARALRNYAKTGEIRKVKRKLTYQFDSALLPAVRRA
# How it was run: as §1
# ELK3 = target: T6, ELK3 (Homo sapiens, UniProt P41970 1-407); conditions: protein: recombinant; tags: N-terminal GST; dsDNA, one strand shown
# T6 sequence: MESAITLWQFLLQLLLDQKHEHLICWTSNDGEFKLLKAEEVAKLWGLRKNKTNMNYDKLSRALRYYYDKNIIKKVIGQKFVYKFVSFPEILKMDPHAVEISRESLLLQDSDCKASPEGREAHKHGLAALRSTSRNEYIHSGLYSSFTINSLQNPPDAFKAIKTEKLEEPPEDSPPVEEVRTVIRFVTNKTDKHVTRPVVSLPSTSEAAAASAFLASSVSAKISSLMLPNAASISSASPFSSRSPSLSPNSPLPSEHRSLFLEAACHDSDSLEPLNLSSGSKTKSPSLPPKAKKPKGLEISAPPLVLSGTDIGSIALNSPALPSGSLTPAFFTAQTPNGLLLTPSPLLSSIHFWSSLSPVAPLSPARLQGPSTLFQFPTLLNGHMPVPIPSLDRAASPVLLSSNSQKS
# How it was run: as §1
# FEV = target: T7, FEV (Homo sapiens, UniProt Q99581 1-238); conditions: protein: recombinant; tags: N-terminal GST; dsDNA, one strand shown
# T7 sequence: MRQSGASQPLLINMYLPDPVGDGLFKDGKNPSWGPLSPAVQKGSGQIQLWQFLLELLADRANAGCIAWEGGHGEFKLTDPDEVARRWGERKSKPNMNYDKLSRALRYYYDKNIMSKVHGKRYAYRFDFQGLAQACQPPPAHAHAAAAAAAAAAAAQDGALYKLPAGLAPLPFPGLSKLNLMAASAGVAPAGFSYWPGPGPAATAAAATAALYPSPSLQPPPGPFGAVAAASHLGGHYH
# How it was run: as §1
# ETV5 = ETV5 (Homo sapiens, UniProt P41161 1-510); conditions: protein: recombinant; tags: N-terminal GST; dsDNA, one strand shown
# Sequence of ETV5 (P41161 whole entry): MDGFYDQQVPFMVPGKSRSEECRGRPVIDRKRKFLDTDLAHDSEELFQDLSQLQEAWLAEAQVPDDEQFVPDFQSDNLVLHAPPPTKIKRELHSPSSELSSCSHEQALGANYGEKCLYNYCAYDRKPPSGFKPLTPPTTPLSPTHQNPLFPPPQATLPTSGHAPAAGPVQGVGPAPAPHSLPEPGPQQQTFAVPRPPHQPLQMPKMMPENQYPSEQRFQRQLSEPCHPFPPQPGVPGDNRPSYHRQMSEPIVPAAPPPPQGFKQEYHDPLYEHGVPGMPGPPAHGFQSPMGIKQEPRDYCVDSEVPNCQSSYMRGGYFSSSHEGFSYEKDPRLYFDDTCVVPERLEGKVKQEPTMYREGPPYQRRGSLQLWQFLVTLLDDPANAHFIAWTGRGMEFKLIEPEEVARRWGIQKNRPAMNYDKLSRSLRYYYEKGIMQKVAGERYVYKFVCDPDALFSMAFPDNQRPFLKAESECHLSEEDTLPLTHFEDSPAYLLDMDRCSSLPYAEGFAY
# How it was run: as §1
# HSF1 = HSF1 (Homo sapiens, UniProt Q00613 1-529); conditions: protein: recombinant; tags: N-terminal GST; chain copies: 3; dsDNA, one strand shown
# Sequence of HSF1 (Q00613 whole entry): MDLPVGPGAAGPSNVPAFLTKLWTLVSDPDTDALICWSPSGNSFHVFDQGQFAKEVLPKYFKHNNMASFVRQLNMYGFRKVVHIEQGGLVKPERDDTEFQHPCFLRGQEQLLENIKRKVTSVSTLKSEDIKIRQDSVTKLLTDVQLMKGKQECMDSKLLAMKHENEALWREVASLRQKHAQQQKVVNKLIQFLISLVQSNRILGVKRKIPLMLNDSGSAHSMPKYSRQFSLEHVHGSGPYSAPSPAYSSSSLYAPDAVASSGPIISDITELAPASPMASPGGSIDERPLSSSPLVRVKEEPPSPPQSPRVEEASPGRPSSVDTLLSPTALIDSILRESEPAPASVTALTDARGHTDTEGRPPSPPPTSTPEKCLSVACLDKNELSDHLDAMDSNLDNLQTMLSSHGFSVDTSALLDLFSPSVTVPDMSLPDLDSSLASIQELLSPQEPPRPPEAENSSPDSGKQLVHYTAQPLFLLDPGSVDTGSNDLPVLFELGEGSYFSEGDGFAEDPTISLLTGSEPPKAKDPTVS
# How it was run: as §1
# SPIC = target: T8, SPIC (Homo sapiens, UniProt Q8N5J4 1-248); conditions: protein: recombinant; tags: N-terminal GST; dsDNA, one strand shown
# T8 sequence: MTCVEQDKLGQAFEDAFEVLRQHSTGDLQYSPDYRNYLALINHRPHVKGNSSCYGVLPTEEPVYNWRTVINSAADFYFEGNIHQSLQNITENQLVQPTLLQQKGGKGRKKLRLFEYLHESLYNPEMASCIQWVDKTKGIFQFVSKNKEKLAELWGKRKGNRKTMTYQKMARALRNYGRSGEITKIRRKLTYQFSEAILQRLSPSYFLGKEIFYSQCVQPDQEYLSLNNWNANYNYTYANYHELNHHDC
# How it was run: as §1
# ELF4 = ELF4 (Homo sapiens, UniProt Q99607 1-663); conditions: protein: recombinant; tags: N-terminal GST; dsDNA, one strand shown
# Sequence of ELF4 (Q99607 whole entry): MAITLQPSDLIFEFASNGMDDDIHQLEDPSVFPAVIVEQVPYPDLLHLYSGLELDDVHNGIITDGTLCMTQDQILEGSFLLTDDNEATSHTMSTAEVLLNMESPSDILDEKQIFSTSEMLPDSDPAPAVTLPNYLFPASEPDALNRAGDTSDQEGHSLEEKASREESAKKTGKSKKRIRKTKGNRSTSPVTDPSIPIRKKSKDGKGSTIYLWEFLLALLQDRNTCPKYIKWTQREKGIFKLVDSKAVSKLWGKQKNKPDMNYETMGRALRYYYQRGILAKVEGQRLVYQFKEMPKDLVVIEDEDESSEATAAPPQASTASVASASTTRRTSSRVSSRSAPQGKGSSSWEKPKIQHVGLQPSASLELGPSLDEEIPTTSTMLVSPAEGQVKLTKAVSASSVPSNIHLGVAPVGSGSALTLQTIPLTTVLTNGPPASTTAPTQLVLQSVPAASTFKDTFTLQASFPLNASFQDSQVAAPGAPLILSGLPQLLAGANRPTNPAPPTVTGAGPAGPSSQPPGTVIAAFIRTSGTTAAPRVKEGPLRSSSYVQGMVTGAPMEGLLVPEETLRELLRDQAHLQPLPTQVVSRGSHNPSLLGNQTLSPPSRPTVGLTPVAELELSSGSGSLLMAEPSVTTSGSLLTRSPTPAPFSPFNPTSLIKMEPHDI
# How it was run: as §1
# ELK4 = target: T9, ELK4 (Homo sapiens, UniProt P28324-2 1-405); conditions: protein: recombinant; tags: N-terminal GST; dsDNA, one strand shown
# T9 sequence: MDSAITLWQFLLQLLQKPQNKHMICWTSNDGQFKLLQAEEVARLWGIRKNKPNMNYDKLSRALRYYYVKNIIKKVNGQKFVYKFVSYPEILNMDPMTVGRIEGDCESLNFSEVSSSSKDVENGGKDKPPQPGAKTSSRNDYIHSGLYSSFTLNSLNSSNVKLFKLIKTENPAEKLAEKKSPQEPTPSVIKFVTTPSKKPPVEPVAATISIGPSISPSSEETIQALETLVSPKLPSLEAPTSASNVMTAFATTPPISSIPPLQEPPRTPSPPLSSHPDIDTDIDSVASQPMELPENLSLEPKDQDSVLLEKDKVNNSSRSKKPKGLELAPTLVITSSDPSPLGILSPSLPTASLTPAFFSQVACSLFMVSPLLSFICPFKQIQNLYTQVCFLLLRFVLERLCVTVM
# How it was run: as §1
# ETV2 = target: T10, ETV2 (Homo sapiens, UniProt O00321 1-342); conditions: protein: recombinant; tags: N-terminal GST; dsDNA, one strand shown
# T10 sequence: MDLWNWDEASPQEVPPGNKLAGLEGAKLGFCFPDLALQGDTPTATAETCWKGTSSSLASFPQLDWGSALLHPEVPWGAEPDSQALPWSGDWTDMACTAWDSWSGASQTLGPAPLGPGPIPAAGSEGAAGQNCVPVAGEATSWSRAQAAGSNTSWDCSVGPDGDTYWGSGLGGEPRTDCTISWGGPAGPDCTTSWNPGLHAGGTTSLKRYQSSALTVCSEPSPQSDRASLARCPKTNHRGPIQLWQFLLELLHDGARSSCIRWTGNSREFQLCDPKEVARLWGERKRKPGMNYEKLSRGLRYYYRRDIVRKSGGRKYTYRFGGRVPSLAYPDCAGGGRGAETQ
# How it was run: as §1
# ELF3 = target: T11, ELF3 (Homo sapiens, UniProt P78545 1-371); conditions: protein: recombinant; tags: N-terminal GST; dsDNA, one strand shown
# T11 sequence: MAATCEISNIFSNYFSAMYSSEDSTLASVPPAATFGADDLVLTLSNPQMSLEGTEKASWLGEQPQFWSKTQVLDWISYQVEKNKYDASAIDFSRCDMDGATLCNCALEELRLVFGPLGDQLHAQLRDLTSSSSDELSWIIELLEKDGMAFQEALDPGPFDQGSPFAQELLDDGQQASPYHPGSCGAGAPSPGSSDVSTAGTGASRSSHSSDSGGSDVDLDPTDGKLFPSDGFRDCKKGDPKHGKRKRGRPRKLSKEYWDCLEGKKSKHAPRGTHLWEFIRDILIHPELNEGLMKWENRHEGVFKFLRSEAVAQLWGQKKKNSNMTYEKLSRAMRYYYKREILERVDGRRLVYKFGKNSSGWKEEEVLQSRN
# How it was run: as §1
# CRX = CRX (Homo sapiens, UniProt O43186 1-299); conditions: protein: recombinant; tags: N-terminal GST; dsDNA, one strand shown
# Sequence of CRX (O43186 whole entry): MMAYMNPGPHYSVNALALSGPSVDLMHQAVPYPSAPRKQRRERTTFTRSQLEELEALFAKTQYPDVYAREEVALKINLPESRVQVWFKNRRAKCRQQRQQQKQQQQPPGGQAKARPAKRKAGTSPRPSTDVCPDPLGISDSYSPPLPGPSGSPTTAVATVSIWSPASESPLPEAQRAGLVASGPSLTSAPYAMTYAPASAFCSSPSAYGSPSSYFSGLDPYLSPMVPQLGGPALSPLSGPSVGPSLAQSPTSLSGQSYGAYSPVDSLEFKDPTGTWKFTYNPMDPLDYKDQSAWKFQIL
# How it was run: as §1
# ETV1 = ETV1 (Homo sapiens, UniProt P50549 1-477); conditions: protein: recombinant; tags: N-terminal GST; dsDNA, one strand shown
# Sequence of ETV1 (P50549 whole entry): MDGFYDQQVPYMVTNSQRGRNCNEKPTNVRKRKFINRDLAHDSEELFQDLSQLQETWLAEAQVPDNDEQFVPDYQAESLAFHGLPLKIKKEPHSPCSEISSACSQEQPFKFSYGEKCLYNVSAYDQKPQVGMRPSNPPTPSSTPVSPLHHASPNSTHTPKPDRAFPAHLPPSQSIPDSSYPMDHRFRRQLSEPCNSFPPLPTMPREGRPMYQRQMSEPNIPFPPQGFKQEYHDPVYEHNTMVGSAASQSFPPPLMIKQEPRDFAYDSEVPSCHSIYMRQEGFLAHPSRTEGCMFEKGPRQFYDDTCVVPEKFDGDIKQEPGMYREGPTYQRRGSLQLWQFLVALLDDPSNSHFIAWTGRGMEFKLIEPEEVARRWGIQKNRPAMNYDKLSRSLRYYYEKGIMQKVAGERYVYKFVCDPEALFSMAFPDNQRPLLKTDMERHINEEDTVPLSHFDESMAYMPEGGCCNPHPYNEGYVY
# How it was run: as §1
sequence,measurement,setting,value
GCCTTT,binding signal,FLI1,"1.33 fold enrichment (6-mer frequency, TF over GST control)"
same,binding signal,ELK1,"1.3 fold enrichment (6-mer frequency, TF over GST control)"
same,binding signal,GABPA,"1.32 fold enrichment (6-mer frequency, TF over GST control)"
same,binding signal,ERG,"1.2 fold enrichment (6-mer frequency, TF over GST control)"
same,binding signal,ELF1,"1.28 fold enrichment (6-mer frequency, TF over GST control)"
same,binding signal,EHF,"1.35 fold enrichment (6-mer frequency, TF over GST control)"
same,binding signal,SPI1,"1.49 fold enrichment (6-mer frequency, TF over GST control)"
same,binding signal,SPIB,"1.35 fold enrichment (6-mer frequency, TF over GST control)"
same,binding signal,ELK3,"1.27 fold enrichment (6-mer frequency, TF over GST control)"
same,binding signal,FEV,"1.41 fold enrichment (6-mer frequency, TF over GST control)"
same,binding signal,ETV5,"1.25 fold enrichment (6-mer frequency, TF over GST control)"
same,binding signal,HSF1,"1.24 fold enrichment (6-mer frequency, TF over GST control)"
same,binding signal,SPIC,"1.56 fold enrichment (6-mer frequency, TF over GST control)"
same,binding signal,ELF4,"1.36 fold enrichment (6-mer frequency, TF over GST control)"
same,binding signal,ELK4,"1.32 fold enrichment (6-mer frequency, TF over GST control)"
same,binding signal,ETV2,"1.53 fold enrichment (6-mer frequency, TF over GST control)"
same,binding signal,ELF3,"1.38 fold enrichment (6-mer frequency, TF over GST control)"
same,binding signal,CRX,"1.3 fold enrichment (6-mer frequency, TF over GST control)"
same,binding signal,ETV1,"1.34 fold enrichment (6-mer frequency, TF over GST control)"
